# Screens: PubChem, National Center for Advancing Translational Sciences (NCATS)
# uPA generation: inhibitors of cell surface uPA generation | cell surface uPA generation assay, qHTS | Potency, µM (series often up to 38.3 µM), for the others: top-dose activity change, negative = inhibition, usual class: inhibitors | actives 0.31% (n = 330,000); active means well fitted inhibition curve with a large enough effect; inconclusive means small, poorly fitted or top-dose-only effect; inactive means no such curve, though single readings can be large or run the other way; tested in mouse RAW 264.7 cells; further: potency means the concentration at half of the fitted maximal effect; on the % scale 0 is the no-effect control and ±100 the full control effect; nearly all actives have a fitted effect of over 55% in size
# DRD3 antagonist: D3 dopamine receptor (human) antagonism; P35462; D3R cells, DiscoveRx beta-arrestin luminescence, antagonist mode; active compounds read low; max response, negative = inhibition, %; actives 2.5% (n = 360,000); in the data active means max response below about -50%; inconclusive means no clear call, values can overlap the other calls; further: on the % scale 0 is the no-effect control and ±100 the full control effect
# Target sequence (P35462 whole entry, looked up): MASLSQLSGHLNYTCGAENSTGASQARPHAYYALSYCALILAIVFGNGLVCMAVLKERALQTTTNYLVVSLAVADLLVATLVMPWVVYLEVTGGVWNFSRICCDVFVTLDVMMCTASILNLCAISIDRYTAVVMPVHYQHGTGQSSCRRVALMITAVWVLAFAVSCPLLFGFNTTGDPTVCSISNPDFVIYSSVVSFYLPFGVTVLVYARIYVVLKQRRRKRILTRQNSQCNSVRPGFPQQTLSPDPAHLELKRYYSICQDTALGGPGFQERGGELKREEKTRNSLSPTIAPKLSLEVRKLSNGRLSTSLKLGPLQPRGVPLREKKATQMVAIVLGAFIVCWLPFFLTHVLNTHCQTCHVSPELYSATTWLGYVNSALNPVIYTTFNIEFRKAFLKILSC
#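 Cells expressing the human receptor were seeded at 1500 cells/well, incubated overnight at 37 degrees C in 5% CO2, then exposed to library compounds with dopamine controls for 90 minutes at 37 degrees C before luminescent detection.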
# RGS4 inh: blocks human RGS4-accelerated GTP hydrolysis; Transcreener GDP fluorescence polarization, RGS4-accelerated GTP hydrolysis; Potency, µM (doses to about 114 µM), for the others: top-dose activity change, negative = inhibition, hits mostly inhibitors; actives 0.039% (n = 390,000); AID 504845; active means well fitted inhibition curve with a large enough effect; inconclusive means small, poorly fitted or top-dose-only effect; inactive means no such curve, though single readings can be large or run the other way; further: potency means the concentration at half of the fitted maximal effect; on the % scale 0 is the no-effect control and ±100 the full control effect; nearly all actives have a fitted effect of over 75% in size
# Target sequence (P49798 whole entry, looked up): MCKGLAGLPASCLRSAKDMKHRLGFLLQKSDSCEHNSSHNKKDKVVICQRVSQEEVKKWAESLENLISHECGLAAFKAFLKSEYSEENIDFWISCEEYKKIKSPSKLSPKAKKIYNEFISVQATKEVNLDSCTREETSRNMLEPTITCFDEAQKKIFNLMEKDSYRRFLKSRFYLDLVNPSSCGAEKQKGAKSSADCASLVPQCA
#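 MLSMR compounds (23 nl, pin-transferred) preincubated 10 min at room temperature with a 500nM (2x) first reagent, then RGS4 at 900nM (2x) plus Transcreener GDP mix added; fluorescence polarization (620/688 nm) read before and after 90 min at 30 °C.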
# D3 ag: activates the human D3 dopamine receptor. P35462. D3R DiscoveRx beta-arrestin cells, luminescence, 90 min. max activation, %. actives 0.58% (n = 410,000). AID 652048; in the data active means max activation above about 30%; further: 0% is about no effect
#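 Agonist mode: compounds and dopamine controls were applied to plated cells for 90 min at 37 degrees C after an overnight attachment at 1500 cells/well. Luminescent read-out followed 30 - 60 minutes at room temperature with DiscoveRx detection reagent.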
# Numbers without * were called inactive; ? = inconclusive; / = no result shown; [ ] = remark or other dose. Compounds with a hit are over-represented: about 3.1% of the library has one in this group of screens.
SMILES,uPA generation,DRD3 antagonist,RGS4 inh,D3 ag
CC(C)(C)c1nnc(N/N=C/c2ccccc2)n(N)c1=O,4.1%,11.3,9.6%,3.2
COc1ccc(CN2CCN(S(=O)(=O)c3ccccc3)CC2)c(OC)c1,/,-69.5*,-4.1%,-19.4
O=C(CN(C(=O)c1cccc([N+](=O)[O-])c1)C1CCCCC1)Nc1ccc(Cl)c([N+](=O)[O-])c1,9.4%,-79.1*,10.4%,-12.3
CCC(Sc1nnc2c3ccccc3n(C)c2n1)C(=O)Nc1nnc(C(C)C)s1 (configuration not stated),/,/,3.7%,-13.1
Cc1ccc(OCC(O)CN2CCN(c3ccc(C)cc3)CC2)cc1 (configuration not stated),8.2%,-87.9*,-6.2%,-20.9
O=C(CS(=O)CC(=O)N(CC(=O)NC1CCCC1)C1CCCCC1)Nc1ccc(F)cc1 (configuration not stated),1.0%,51.8,14.2%,1.3
O=C(c1ccc(F)cc1)C(CCCCCC(CN1CCOCC1)C(=O)c1ccc(F)cc1)CN1CCOCC1 (configuration not stated),-7.0%,-58.2*,7.1%,-13.4
Cc1ccc(-n2[nH]c(C)c(/C=N/c3ccccn3)c2=O)cc1,?,15.4,-9.0%,2.7
COc1ccc(CNC(=O)Cn2c(=O)cc(-c3ccccc3)c3c(C)nn(C)c32)cc1,/,/,13.1%,1.8
CN[C@H](CC(C)C)C(=O)N[C@H]1C(=O)N[C@@H](CC(N)=O)C(=O)N[C@H]2C(=O)N[C@H]3C(=O)N[C@H](C(=O)N[C@@H](C(=O)O)c4cc(O)cc(O)c4-c4cc3ccc4O)[C@H](O)c3ccc(c(Cl)c3)Oc3cc2cc(c3O[C@@H]2O[C@H](CO)[C@@H](O)[C@H](O)[C@H]2O[C@H]2C[C@](C)(N)C(O)[C@H](C)O2)Oc2ccc(cc2Cl)[C@H]1O (some centres not stated),/,/,/,2.5
Cc1cc(C)c2c(=O)cc(C(=O)NCc3ccc(S(N)(=O)=O)cc3)oc2c1,/,/,-18.0%,0.5
COc1cc(Cl)c(C)cc1NC(=O)CCc1c(C)nc2cc(-c3cccc(F)c3)nn2c1C,/,/,16.1%,-2.3
COc1cccc(-c2cn3ncsc3n2)c1,/,/,-1.9%,-8.6
Cc1ccc2c(c1)-c1c(c(C(=O)NCCc3ccccc3)nn1C)CS2,/,/,7.7%,-3.0
COCCNC(=O)C1CCCN(C(=O)c2ccc3ccccc3n2)CC1 (configuration not stated),/,0.0,/,53.8*
CCCC(=O)N1CCC1(C)C(=O)NS(=O)(=O)c1cccc(C)c1 (configuration not stated),/,-19.0,/,92.5*
COc1ccc(NC(=O)c2ccc(NC(=O)CN3CCN(c4ccccc4O)CC3)cc2)cc1,/,-14.2,/,-2.1
O=S(=O)(c1ccc2c(c1)C(=NO)c1cc(S(=O)(=O)N3CCCCC3)ccc1-2)N1CCCCC1,-17.5%,?,1.1%[11.4 µM],-9.3
Nc1nc(-c2ccco2)c(-c2ccco2)s1,-3.5%,-57.7*,?,-12.1
O=C(Cn1nnc(-c2ccccc2Cl)n1)Nc1ccc(Br)cc1,/,/,12.6%,2.3
COc1ccc(CC(=O)NCCN2CCOCC2)cc1,20.3%,9.6,-10.3%,-1.5
OC(c1ccc(CN2CCCCC2)cc1)c1ncc(-c2ccccc2)[nH]1 (configuration not stated),/,-106.8*,/,-14.6
Cc1ccccc1CC(=O)NC1CCN(Cc2ccccc2)CC1,-3.4%,-27.1,-10.3%,-22.3
COc1cc(Br)cc(CN2CCN(C/C=C/c3ccccc3)CC2)c1O,/,?,-21.5%,-28.2
COc1cccc(OC)c1C(=O)N1CCN(Cc2c[nH]c3ccccc23)CC1,/,4.9,/,2.7
SMILES,uPA generation,DRD3 antagonist,RGS4 inh,D3 ag
COc1cccc(OC)c1OCCCN1CCC(Cc2ccccc2)CC1,-6.1%,-95.2*,-3.4%,-19.9
O=C(C[n+]1ccc(C(=O)c2ccccc2)cc1)Nc1cccc([N+](=O)[O-])c1,/,-94.7*,/,-13.1
COc1ccc(CN2CCN(Cc3ccccc3)C(CCO)C2)cc1OC (configuration not stated),-8.1%,-71.9*,-0.5%,-21.1
Cc1ccc(C)c(N2CCN(C(=O)CCc3nc(-c4ccccc4Cl)no3)CC2)c1,1.0%,104.8,-5.2%,50.0*
Cc1ccccc1CN1CCN(S(=O)(=O)c2ccc(F)cc2)CC1,4.0%,-77.8*,28.6%,-0.6
Cc1ccc(-n2c(SCC(=O)N3CCC(C)CC3)nc3c([nH]c4ccccc43)c2=O)cc1,/,/,-22.7%,-19.5
Cc1ccc(C)c(N2CCN(C(=O)c3cc4c(=O)n(Cc5ccccc5)ccc4nc3C)CC2)c1,/,/,4.1%,3.8
CCSc1nnc(-c2ccc(S(=O)(=O)NCc3cccs3)cc2)o1,-1.7%,-66.4*,44.2%,6.1
COc1ccc(-n2c(=O)c3sc4ccccc4c3n(CC(=O)Nc3ccccc3F)c2=O)cc1,/,/,24.9%,6.0
CS(=O)(=O)Nc1cccc2cccnc12,-5.3%,-56.9*,-17.2%,-16.6
O=C(NCc1ccc(F)cc1)c1cccc2c1C(=O)c1ccc(N3CCC(Cc4ccccc4)CC3)cc1S2(=O)=O,1.9%,0.0,-7.7%,42.7*
COc1ccc(-c2csc(Nc3cccc(C)n3)n2)cc1,-2.7%,7.8,-12.0%,6.8
Nc1c(Br)cc(Br)c2cccnc12,/,/,-38.5%,/
C(=C\c1ccccc1)/CN1CCN(C(c2ccccc2)c2nnnn2Cc2ccccc2)CC1 (configuration not stated),/,-70.5*,/,-18.5
CCc1nn(CC(=O)Nc2ccc(NC(C)=O)cc2)c(=O)c2cc3sccc3n12,/,/,-6.9%,-7.0
O=C(Nc1ccccc1SC(=O)c1ccccc1)c1ccccc1,/,5.6,/,2.7
O=C(Cc1ccccc1)NC1CCN(Cc2ccccc2)CC1,0.1%,?,-16.1%,-17.3
O=C(Cc1ccccc1)Nc1cccc([N+](=O)[O-])c1,13.1%,-2.9,14.2%[11.4 µM],-4.4
COc1ccc(CNC(=O)c2nc(Cn3nc(C)c(Br)c3C)no2)cc1OC,/,/,-10.9%,3.0
Cn1c(=O)c2[nH]c(Cc3cccc4ccccc34)nc2n(C)c1=O,0.9%,30.2,3.3%,35.5*
COc1ccc2nc3oc(C(=O)NCc4ccccc4OC)cc3cc2c1,/,/,-9.6%,4.7
CCN1CCN(c2ncnc3c2c(-c2ccccc2)cn3-c2ccc(F)cc2)CC1,0.5%,-55.4*,-14.4%,-20.5
Cc1ccc(N2CCN(C(=O)c3nn(C)c4c3CSc3ccccc3-4)CC2C)cc1 (configuration not stated),/,/,-2.5%,3.9
CC#CCC(C)[C@H](O)/C=C/[C@@H]1[C@H]2C/C(=C/CCCC(=O)O)C[C@H]2C[C@H]1O (some centres not stated),/,/,/,-21.6
Cc1ccc(F)cc1NC(=O)c1c(-c2ccccc2)noc1C,-15.3%,-50.0*,-24.7%,1.8
SMILES,uPA generation,DRD3 antagonist,RGS4 inh,D3 ag
CCn1c(SCC(=O)Nc2sc3c(c2C#N)CCCC3)nnc1-c1ccco1,-3.4%,-72.0*,-30.7%,-4.7
Cc1ccc(C(=O)OCn2ncc(Cl)c(Cl)c2=O)cc1,-9.4%,-50.7*,-9.4%,-7.6
Nc1cccc2c1CN(C1CCC(=O)NC1=O)C2=O (configuration not stated),/,/,/,-3.8
Cc1ccccc1OCC(=O)Nc1ccc2oc(-c3ccc(F)cc3)nc2c1,/,/,11.9%,-2.4
O=C(NCCN1CCOCC1)c1cc(-c2ccccc2)nc2ccccc12,/,?,/,-17.5
Clc1ccc(CN2CCN(c3ncccn3)CC2)cc1,-0.8%,14.4,-11.1%,36.2*
CCN(C(=O)CSc1nc2ccccc2n1CC(=O)NCc1ccc(OC)cc1)c1ccccc1,/,/,-10.3%,-4.8
CCOc1cccc(NC(=O)C2CC(=O)N(C)C2)c1 (configuration not stated),-0.3%,-76.9*,16.0%,14.0
